In PubChem BioAssay (NCI):
This is part of a sample that, as a whole, favours compounds with a hit. Of some 79,000 tested, about 15% had one in any assay. Activity calls are given as the source filed them. Rule as the data show it: active = growth inhibition above about 70%; inactive = the rest.

test: NCI Yeast Anticancer Drug Screen. Data for the bub3 strain (AID 167); conditions: S. cerevisiae bub3 mutant strain, at 50.0 µM, hits give high values
How it was run: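 In this screen, a yeast mutant lacking normal mitotic checkpoint function is challenged with compound. Relative growth versus vehicle gives the inhibition value.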

Row | Structure (SMILES) | growth inhibition
1 | O=C(Nc1ccccn1)c1ccccc1 | 26.4% (inactive)
2 | CCCCOC(=O)NC(=O)c1cc2cccc(OC)c2oc1=O | 14.8% (inactive)
3 | Cc1nnc2n(c1=O)CCN2C | 7.8% (inactive)
4 | Cc1ccc(N=C(C(=O)c2ccccc2)C(Nc2ccc(C)cc2)C(=O)c2ccccc2)cc1 (configuration not stated) | -3.7% (inactive)
5 | CCCCN(CCCC)CC(O)c1c2cccc(Cl)c2cc2c(Cl)cccc12 (configuration not stated) | 98.8% (active)
6 | CC(c1ccccc1)n1cnc2c(N(CCO)CCO)ncnc21 (configuration not stated) | 9.85% (inactive)
7 | CCOC1([N+](=O)[O-])c2ccccc2-c2nc3ccccc3cc21 (configuration not stated) | 78.8% (active)
8 | O=C(Nc1ccc(Br)cc1)C(=O)C(C(=O)c1ccc(Cl)c(Cl)c1)C1OC(=O)c2ccccc21 (configuration not stated) | 47.3% (inactive)
9 | Cc1ccc(-n2[nH]nc(C#N)c2=O)cc1 | -27.1% (inactive)
10 | FC(F)(F)c1nnc(-c2ccccc2)nn1 | -14.8% (inactive)
11 | C=CCOC(C)OCC=C | 13.3% (inactive)
12 | COc1ccc(COC(=O)NC2CCCCC2)cc1OC | 37% (inactive)

test: NCI Yeast Anticancer Drug Screen. Data for the mlh1 rad18 strain (AID 175); conditions: S. cerevisiae mlh1 rad18 strain growth inhibition; at 50.0 µM; hits give high values
How it was run: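 Compound-treated yeast growth, normalised to vehicle controls. Strain bears defined DNA repair mutations.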

Row | Structure (SMILES) | growth inhibition
13 | CC(O)C1CC1 (configuration not stated) | -5.7% (inactive)
14 | CCOC(=O)CCC(NC(=O)c1ccc(Nc2nc3ccccc3nc2C(=O)OCC)cc1)C(=O)OCC (configuration not stated) | 19.1% (inactive)
15 | CC(C)C(=O)Nc1ccccc1-c1ccccc1 | 8.8% (inactive)
16 | O=S(=O)(NCCNS(=O)(=O)c1ccccc1)c1ccccc1 | 4% (inactive)
17 | Nc1cc(=S)nc(N)[nH]1 | 28.9% (inactive)
18 | CC[N+](C)(CC)c1cccc(OC(=O)Nc2ccc(OC)cc2)c1 | 14.3% (inactive)
19 | CC(=O)Nc1nc2nccn2c(=O)[nH]1 | 2% (inactive)
20 | O=S1(=O)C=Cc2ccccc2CC1 | -27.8% (inactive)
21 | C=CCOC(=O)/C=C\C(=O)OCC=C | 3.15% (inactive)
22 | COc1ccc(OC)c2cc3c(cc12)C(=O)c1ccccc1C3=O | 46.9% (inactive)
23 | Nc1ccc(S(=O)(=O)CC(=O)N2CCOCC2)cc1 | 22.5% (inactive)
24 | Cc1cc(N(CCC#N)CCC#N)ccc1/C=C(\N=[N+]=[N-])C(=O)NC(=O)COc1ccccc1 | -9.05% (inactive)
25 | O=c1[nH]c2cc(Cl)ccc2nc1/C=C(\O)c1cccc2ccccc12 | 35% (inactive)
26 | Cc1cccnc1Nc1ncccc1C | 10.8% (inactive)
27 | C[N+]([O-])=C(c1ccccc1)c1ccccc1 | -4.9% (inactive)
28 | Cc1c(C2CCSc3ccccc3N2)sc2ccccc12 (configuration not stated) | 7.2% (inactive)
29 | CCOC(=O)c1[nH]c(Cc2[nH]c(Cc3[nH]c(C(=O)OCC)c(C)c3C(=O)OCC)c(C(=O)OCC)c2C)c(C(=O)OCC)c1C | 8.55% (inactive)
30 | Cc1ccc(-c2cc(=O)c3cc(C)c(C)c(C(=O)O)c3o2)cc1C | 20.7% (inactive)
31 | CC(C)OC(=O)c1cccnc1 | -2.45% (inactive)
32 | CC(C)=C1CCC/C1=N\Nc1ccc([N+](=O)[O-])cc1[N+](=O)[O-] | -8.75% (inactive)

Row | Structure (SMILES) | growth inhibition
33 | C1=Cc2ccccc2Nc2ccccc21 | -23.5% (inactive)
34 | COc1ccc(/C=C(\CC(=O)c2ccc(Cl)cc2)C(=O)O)cc1 | -5.8% (inactive)
35 | CC1(c2ccc(Cl)cc2)NC(=O)NC1=O (configuration not stated) | -20.1% (inactive)
36 | CC(=O)Oc1ccc([N+](=O)[O-])cc1 | 34% (inactive)
37 | CC1(C)N=C(N)N=C(N)N1c1cccc(CSc2ccccc2)c1 | -19.6% (inactive)
38 | O=Nc1ccc(Br)cc1 | -7.5% (inactive)
39 | O=C(OC1CCc2ccccc2C1)c1ccc(N=Nc2ccccc2)cc1 (configuration not stated) | 18.9% (inactive)
40 | CN(/N=C/c1ccccc1)c1nnnn1-c1ccccc1 | 9.9% (inactive)
41 | O=C(Nc1ccccn1)c1ccccc1 | 31.8% (inactive)
42 | CCCCOC(=O)NC(=O)c1cc2cccc(OC)c2oc1=O | 10.2% (inactive)
43 | Cc1nnc2n(c1=O)CCN2C | 26.2% (inactive)
44 | Cc1ccc(N=C(C(=O)c2ccccc2)C(Nc2ccc(C)cc2)C(=O)c2ccccc2)cc1 (configuration not stated) | 10.7% (inactive)
45 | CCCCN(CCCC)CC(O)c1c2cccc(Cl)c2cc2c(Cl)cccc12 (configuration not stated) | 99.1% (active)
46 | CC(c1ccccc1)n1cnc2c(N(CCO)CCO)ncnc21 (configuration not stated) | 11.7% (inactive)
47 | CCOC1([N+](=O)[O-])c2ccccc2-c2nc3ccccc3cc21 (configuration not stated) | 92.4% (active)
48 | O=C(Nc1ccc(Br)cc1)C(=O)C(C(=O)c1ccc(Cl)c(Cl)c1)C1OC(=O)c2ccccc21 (configuration not stated) | 36.7% (inactive)
49 | Cc1ccc(-n2[nH]nc(C#N)c2=O)cc1 | 5.65% (inactive)
50 | FC(F)(F)c1nnc(-c2ccccc2)nn1 | -8.5% (inactive)
51 | C=CCOC(C)OCC=C | -0.15% (inactive)
52 | COc1ccc(COC(=O)NC2CCCCC2)cc1OC | 45.9% (inactive)
